Assay results published in PubChem BioAssay (Tox21).
Results filed as inconclusive are left out. Calls of active or inactive are those of the source. Calls follow the shape of the dose curve; as a rule, active = well fitted cell-killing curve with a large enough effect in the repeat runs; inconclusive = weak or mixed curves, or effect the other way; inactive = flat fitted curve, though single readings scatter.

test: qHTS assay to identify small molecule agonists of the TGF-beta/Smad signaling pathway - cell viability counter screen (AID 1346829); conditions: SBE-bla HEK293T viability, CellTiter-Glo luminescence, 5 h; series mostly up to 76.8 µM; activity change, negative = cytotoxicity: at the top concentration; also: top concentration of the series differs between compounds; nearly all actives have a fitted effect of over 45% in size
Text: National Center for Advancing Translational Sciences [NCATS]
NIH Chemical Genomics Center [NCGC]
U.S. Environmental Protection Agency [EPA]
National Institutes of Environmental Health Sciences [NIEHS]
National Toxicology Program [NTP]
U.S. Food and Drug Administration [FDA]
Transforming growth factor beta (TGF-beta) superfamily consists of a large number of structurally related dimeric proteins that act as hormones or local mediators in regulating a wide range of biological functions. This superfamily includes TGF-betas themselves, the bone morphogenetic proteins (BMPs) and the activins. These ligands induce oligomerization of serine/threonine receptor kinases and phosphorylate the cytoplasmic signaling molecules of Smad protein family. CellSensor SBE-bla HEK 293T cell line (Life Technologies, Carlsbad, CA), responsive to TGF-beta was used to screen Tox21 10K compound library for identification of agonists/antagonists of the Smad signaling pathway. This cell line contains a beta-lactamase reporter gene under control of the Smad binding element (SBE) stably integrated into HEK 293T cells. Also cytotoxicity of the compounds was tested in parallel by measuring the cell viability using CellTiter-Glo assay system in the same wells.
Tox21 Assay Protocol Summary:
SBE-bla HEK 293T cells were dispensed at 4,000/well in 6 uL of assay medium into black wall/clear-bottom 1536-well plates using a Multidrop Combi (ThermoFisher Scientific, Waltham, MA) dispenser. After the assay plates were incubated at 37 C and 5% CO2 for an overnight, 23 nL of compounds dissolved in DMSO, positive controls or DMSO only was transferred to the assay plate by a Pintool station (Kalypsys, San Diego, CA). The assay plates were incubated at 37 C and 5% CO2 for 5 hr. One uL of LiveBLAzer B/G FRET substrate (Life Technologies) was added using a Flying Reagent Dispenser (FRD, Aurora Discovery, San Diego, CA) and the plates were incubated at room temperature for 2 hr. Fluorescence intensity (405 nm excitation, 460 nm and 530 nm emissions) was measured using an Envision plate reader (PerkinElmer, Shelton, CT). For cytotoxicity read, 4 uL of CellTiter-Glo reagent (Promega Corporation, Madison, WI) was added to each well of the assay plates using FRD. After 30min incubation at room temperature, the luminescence intensity was measured using ViewLux plate reader (PerkinElmer).
% is scaled to controls: 0 for no effect and ±100 for the full control effect.

Compound | activity change, negative = cytotoxicity
O=C(OCC(O)CO)c1ccccc1Nc1ccnc2cc(Cl)ccc12 (stereo not given) | 10.9% [at 35.3 µM] (inactive)
CC(=O)NC1(c2cccc(F)c2)CCN(CC[C@@]2(c3ccc(Cl)c(Cl)c3)CN(c3ccccc3)C(=O)CO2)CC1 | -19.7% (inactive)
Cc1cc(C)c(N)cc1C | -24.3% (inactive)
CCOC(=O)/C=C/C(=O)OCC | 0.888% (inactive)
Cc1cc(O)c(C)c(C)c1O | 11.2% [at 35.3 µM] (inactive)
CCCCCCCCOc1ccc(C(=O)O)cc1 | 1.68% (inactive)
CC(C)=CCC/C(C)=C/CC/C(C)=C/C(=O)OCC(=O)[C@@]1(O)CC[C@H]2[C@@H]3CCC4=CC(=O)C=C[C@]4(C)[C@H]3[C@@H](O)C[C@@]21C | -21.4% [at 35.3 µM] (inactive)
Oc1cccc(O)c1O | 0.196% (inactive)
CN1C[C@H](C(=O)N[C@]2(C)O[C@@]3(O)[C@@H]4CCCN4C(=O)[C@H](Cc4ccccc4)N3C2=O)C[C@@H]2c3cccc4[nH]cc(c34)C[C@H]21 | 2.38% [at 35.3 µM] (inactive)
CC1CC(C)C(=O)C1=O (stereo not given) | -4.83% (inactive)
O=C(O)C[C@H](NC(=O)OCc1ccccc1)C(=O)O | 8.76% (inactive)
CCOc1ccc(Cc2nccc3cc(OCC)c(OCC)cc23)cc1OCC | -10.9% [at 35.3 µM] (inactive)
Clc1ccc(Nc2nnc(Cc3ccncc3)c3ccccc23)cc1 | 20.2% [at 35.3 µM] (inactive)
CCCC(=O)C(=O)O | 1.16% (inactive)
CC1=C(CC=O)C(C)(C)CCC1 | -0.5% (inactive)
O=C1Cc2ccccc2N1c1c(Cl)cccc1Cl | -15.8% (inactive)
O=C=Nc1ccc(Cl)c(Cl)c1 | 1.11% (inactive)
CCCCCCCCCI | 2.52% (inactive)
Cc1cc(O)ccc1O | 28.3% (inactive)
C[C@@H](O[C@H]1OCCN(Cc2n[nH]c(=O)[nH]2)[C@H]1c1ccc(F)cc1)c1cc(C(F)(F)F)cc(C(F)(F)F)c1 | -27.8% [at 35.3 µM] (inactive)

Compound | activity change, negative = cytotoxicity
COC(=O)c1nc(Cl)c(Cl)nc1N | -24.7% [at 35.3 µM] (inactive)
C=C/C(C)=C/C/C=C(\C)CCC=C(C)C | 1.27% (inactive)
O[C@@H]1CO[C@H]2[C@@H]1OC[C@@H]2O | -5.23% [at 35.3 µM] (inactive)
COc1ccccc1N1CCN(CCCCNC(=O)c2ccc(-c3ccc(C(C)=O)cc3)cc2)CC1 | 7.44% [at 35.3 µM] (inactive)
Clc1cc(Cl)nc(Cl)n1 | -3.61% (inactive)
C=C(C)C(=O)OCCOCCOC(=O)C(=C)C | 1.84% (inactive)
CCC1(CO)COCOC1 | 4.57% (inactive)
CC(CCC(=O)O)C(=O)O (stereo not given) | 2.94% (inactive)
C=C(C)C(=O)OCCCCCCCCCCCCC | -15.1% (inactive)
CCOC(C)=O | -4.95% (inactive)
O=C1c2ccccc2C(=O)C1c1nc2ccccc2c(Br)c1O | -14.7% (inactive)
O=c1[nH]ncc2ccccc12 | 4.71% (inactive)
C1C[C@@H]2[C@H]3CC[C@H](C3)[C@@H]2C1 | 19% (inactive)
C=CC(C)(CCC=C(C)C)OC(=O)CC(C)C (stereo not given) | 0.446% (inactive)
O=C1c2ccccc2C(=O)N1CCc1noc(-c2ccc(CN3CCCCCC3)s2)n1 | -18% (inactive)
CCCCCCCCCCC(=O)O | -8.51% (inactive)
O=c1[nH]c2ccc(Cl)cc2o1 | 15.6% (inactive)
Cc1ccc(CO)cc1 | 0.634% (inactive)
O=[N+]([O-])c1ccc(O/N=C/c2cc(Br)c(O)c(Br)c2)c([N+](=O)[O-])c1 | -0.0304% (inactive)
Cc1ccc(OC(=O)c2ccccc2O)cc1 | 0.856% (inactive)
